# From PubChem BioAssay (NCI)
# This is part of a sample that, as a whole, favours compounds with a hit. Of some 83,000 tested, about 20% had one in any assay.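 Assay: single dose, 48 h. Readout: percent growth (0 = no net growth; negative = cell death). Active: <10.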 Values without a mark were called inactive. The source made the active and inactive calls.
# System: TK-10 renal
# Experiment: NCI-60 one-dose screen, 48 h (100 = growth as untreated, 0 = no growth, -100 = all killed)
# Conditions: 10 µM unless noted
# Protocol: Growth inhibition of the TK-10 human tumor cell line is measured as a screen for anti-cancer activity. Cells are grown in 96 well plates and exposed to the test compound for 48 hours. Compounds are tested at a single concentration, which is 10^-5 M for most compounds. The reported endpoint is percent growth (GI% or GIPRCNT), where numbers from 0 - 100% represent growth inhibition, and numbers from -100% - 0 represent cell death. For example, a value of 40 represents 60% growth inhibition. A value of 0 means no net growth occurred over the course of the experiment. A value of -40 indicates 40% of cells at the beginning of the experiment died by the end of the experiment. A value of -100 means all cells are dead at the end of the experiment.
# NCI-60 Human Tumor Cell Lines Screen was performed using the standard one-dose NCI protocol, which is described in more detail at https://dtp.cancer.gov/discovery_development/nci-60/default.htm.
# Compounds with GIPRCNT values below 10 were considered active. Activity score was based on GIPRCNT using the following formula: […]
# Score is 0 for GIPRCNT values of 100 or above, 50 for GIPRCNT values of 0, and 100 for GIPRCNT values of -100.
row,Compound,growth
1,Cc1cccc(NC(=O)CCc2ccc(N3C(N)=NC(N)=NC3(C)C)cc2)c1,82.5%
2,O=C(Nc1ccc(Cl)c(Cl)c1)Nc1ccc(Cl)c([N+](=O)[O-])c1,-0.585% (active)
3,COc1ccc2c(c1)C(=O)/C(=C/c1cccc(OCC(=O)c3ccccc3)c1)O2,30.7%
4,CC(=O)Oc1ccc(C(OC(C)=O)OC(C)=O)cc1,98.8%
5,CC(=O)Nc1ccc([I+]c2ccc([N+](=O)[O-])cc2)cc1,87.4%
6,C/C(=N\N=C1/SCC(=O)N1c1ccccc1)c1ccco1,96.9%
7,COc1ccc(-c2nnc(SCC(=O)Nc3ccc(C(=O)/C=C/c4ccccc4)cc3)o2)cc1OC,96.1%
8,C#C[C@H](O)/C=C/CCCCCCC#C[C@H](O)CC[C@@H](O)C#CCCCCCC/C=C/[C@@H](O)C#C,106%
9,O=C(CSc1nnc(-c2ccccc2)o1)Nc1ccc(C(=O)/C=C/c2ccccc2)cc1,91%
10,COc1ccc(-c2c(NC(=O)Nc3ccc(Cl)c(C(F)(F)F)c3)cnn2-c2ccc(S(N)(=O)=O)cc2)cc1,30.9%
11,COc1cc(/C=C\c2cc(/C=C\c3ccc(O)c(OC)c3)n(C(=O)CNc3ccccc3OC)n2)ccc1O,113%
12,C#CC(=O)/C=C/CCCCCCC#CC(=O)CCC(=O)C#CCCCCCC/C=C/C(=O)C#C,32.5%
13,CCOc1ccc(NC(=O)Nc2cc(C(C)C)ccc2C)cc1,55%
14,Cc1cc(SCc2ccc(Cl)cc2Cl)nc(SCc2ccc(Cl)cc2Cl)n1,94.9%
15,CC(C)(C)OC(=O)N1CCN(CCn2cc(C(F)(F)F)c3c(Cl)ncnc32)CC1,115%
16,COc1ccc2c(c1)nnc1c3cccnc3[nH]c21,11.8%
17,S=c1[nH]nc(Cn2c3ccccc3c3ccncc32)o1,102%
18,CCOc1ccccc1C(=O)N1CCN(c2cc(Cl)cc(Cl)c2)CC1,55.5%
19,COc1ccc(Cl)cc1NC(=O)c1cc2c(n1C)-c1nc(NC(=O)C(C)(C)C)sc1CC2,98%
20,O=C(Nc1ccccc1Cl)c1c[nH]c(=O)c(-c2ccc(N3CCCOC4(CC4)C3)cc2)c1,52.4%

row,Compound,growth
1,COC(OC)C1(c2ccccc2)NC(=O)NC1=O (stereo not given),101%
2,O=C(C[n+]1ccccc1Cl)c1ccc2c(c1)CCCC2,92.8%
3,Cc1ccc(-c2nc3c(N=Nc4ccc(S(N)(=O)=O)cc4)c(N)nn3c(N)c2C#N)cc1,65.8%
4,C=CCOc1ccc(/C(Cl)=N/N=C(\Cl)c2cc(OC)c(OC)c(OC)c2)cc1,96.4%
5,Nc1nccc(=S)[nH]1,95.6%
6,COc1ccc(N)c(S)c1,105%
7,CCC1S/C(=N\N=C(/C)c2cccs2)N(c2ccccc2)C1=O (stereo not given),114%
8,N#Cc1c2c(c(N)[nH]c1=O)C(=O)NC2(O)c1ccccc1 (stereo not given),93%
9,CC(CCC(=O)O)[C@H]1CCC2C3C(=O)C[C@@H]4CC(=O)CC[C@]4(C)C3CC(=O)[C@@]21C (stereo not given in full),116%
10,CN(C)c1ccc2cc(-c3nc4ccccc4s3)c(N)nc2c1,111%
11,CCN(CC)c1ccc(C2CC(c3cc(OC)c(OC)c(OC)c3)=NN2)cc1 (stereo not given),77.8%
12,COc1cc(/C=C/C(=O)c2ccc(Oc3ncnc4ccccc34)cc2)cc(OC)c1OC,100%
13,COC(=O)c1ccc(NC(N)=NCC(C)(C)COc2ccc(C(F)(F)F)cc2)nc1,53.9%
14,C=C1C(=O)O[C@H]2[C@H]1CC/C(C(=O)Nc1ccc(OC)c(C(N)=O)c1O)=C\CC[C@@]1(C)O[C@@H]21,22.6%
15,COc1ccc(Cl)cc1NC(=O)c1cc2c([nH]1)-c1nc(N)sc1CCC2,97.8%
16,NC(=S)NNC1CCCCC1,97.2%
17,O=C(COc1ccc(Cl)cc1)N1CCN(Cc2ccc3c(c2)OCO3)CC1,116%
18,Cc1c(C(C)(C)C)cc(C(C)(C)C)c2c1CN(C)CO2,102%
19,CC(=O)O[C@@H]1[C@@H](OC(C)=O)[C@H](OC(C)=O)CO[C@H]1Nc1cccc2ccccc12,115%
20,CCOC(=O)C1CN(Cc2ccccc2)C(=O)C1=O (stereo not given),113%
